According to PubChem BioAssay AID2061166 (Soto Lab, Mitchell Center for Alzheimers Disease and …, 2025):
A number with no mark means an inactive call.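 The calls were made as follows: active = mean tau seeding fluorescence area under 1% of vehicle, meaning inhibition above a set limit; inactive = the rest.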

These compounds were tested against Microtubule-associated protein tau (Homo sapiens) (UniProt P10636) (assay: blockers of AD brain-seeded tau fibril growth – biochemical, seed amplification, ThT fluorescence, primary screen (AID 2061166)). Settings: Recombinant tau seeded by AD brain, ThT fluorescence AUC; at 100 µM; active compounds read high.
Sequence of Microtubule-associated protein tau (Homo sapiens) (P10636 whole entry, looked up): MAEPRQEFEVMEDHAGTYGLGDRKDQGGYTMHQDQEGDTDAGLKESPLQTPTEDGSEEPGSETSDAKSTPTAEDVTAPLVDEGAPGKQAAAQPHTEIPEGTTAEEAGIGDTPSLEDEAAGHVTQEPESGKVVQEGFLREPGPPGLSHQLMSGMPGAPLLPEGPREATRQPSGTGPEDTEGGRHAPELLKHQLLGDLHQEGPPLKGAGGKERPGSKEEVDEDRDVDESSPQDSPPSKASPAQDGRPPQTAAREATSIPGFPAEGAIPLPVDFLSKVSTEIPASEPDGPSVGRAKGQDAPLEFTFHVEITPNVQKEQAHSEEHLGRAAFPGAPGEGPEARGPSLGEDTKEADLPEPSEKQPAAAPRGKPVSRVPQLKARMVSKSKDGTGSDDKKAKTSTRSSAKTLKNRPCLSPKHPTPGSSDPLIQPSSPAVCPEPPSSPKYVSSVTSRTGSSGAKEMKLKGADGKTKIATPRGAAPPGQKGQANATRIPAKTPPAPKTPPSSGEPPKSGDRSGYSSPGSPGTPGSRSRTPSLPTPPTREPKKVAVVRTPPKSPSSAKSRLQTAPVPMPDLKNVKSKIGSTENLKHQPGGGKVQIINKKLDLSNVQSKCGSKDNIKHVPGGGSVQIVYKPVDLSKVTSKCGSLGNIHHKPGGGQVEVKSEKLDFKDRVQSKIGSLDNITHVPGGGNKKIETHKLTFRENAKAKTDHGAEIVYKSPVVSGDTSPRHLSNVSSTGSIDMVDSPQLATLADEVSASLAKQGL

Row | Compound | inhibition
1 | COc1ccc2c3c([nH]c2c1)C(C)=NCC3 | 11.8%
2 | O=c1c2ccccc2[se]n1-c1ccccc1 | 51.6%
3 | O=C(CS(=O)C(c1ccccc1)c1ccccc1)NO (configuration not stated) | 7.82%
4 | Cn1cc(C2=C(c3cn(C4CCN(Cc5ccccn5)CC4)c4ccccc34)C(=O)NC2=O)c2ccccc21 | 18.6%
5 | O=C1C=C2C=CC3CC2(O1)C1CCCCN31 (configuration not stated) | 17%
6 | Cc1cccc(C(C)c2cnc[nH]2)c1C (configuration not stated) | 17.4%
7 | c1cncc(C2=NCCC2)c1 | 32.6%
8 | Cn1c(CCCC(=O)O)nc2cc(N(CCCl)CCCl)ccc21 | 48%
9 | COc1ccc2c(c1)[nH]c1c(C)nccc12 | 35.5%
10 | CNC(=O)Oc1cccc2ccccc12 | 63.7%
11 | COc1ccc(C(CN(C)C)C2(O)CCCCC2)cc1 (configuration not stated) | 40.8%
12 | COc1ccc(C(=O)O)cc1OC | 11.4%
